# p97 inhibitor: inhibitors of human p97 ATPase | 220,000 compounds, 0.42% hits | inhibition, % at 8 µM | P55072 | recombinant p97 ATPase, Kinase-Glo ATP luminescence, 3 h | AID 1481; in the data active = inhibition above about 15%
# LYPLA2 counter: LYPLA2 (human) inhibition in PME1 counter-screen | inhibition, % at 5.9 µM | O95372 | recombinant LYPLA2, FP-Rh probe fluorescence polarization | 320,000 compounds, 0.38% hits;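 active = inhibition above the screen-wide mean plus 3 SD, limit set per campaign, cut at about 26% in these data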
# Rin1-Abl PPI inh: inhibitors of human Rin1-Abl protein interaction; TR-FRET Rin1/Abl binding, biochemical; inhibition, % at 7.35 µM; 360,000 compounds, 0.4% hits; in the data active = inhibition above about 5%, passing the limit was not always enough
# PREPL inh: human PREPL enzyme inhibition; inhibition, % at 5.96 µM; 320,000 compounds, 0.68% hits; recombinant PREPL, fluorescence polarization activity-based probe; AID 2751; in the data active = inhibition above about 43%
# Target sequence (Q4J6C6 whole entry, looked up): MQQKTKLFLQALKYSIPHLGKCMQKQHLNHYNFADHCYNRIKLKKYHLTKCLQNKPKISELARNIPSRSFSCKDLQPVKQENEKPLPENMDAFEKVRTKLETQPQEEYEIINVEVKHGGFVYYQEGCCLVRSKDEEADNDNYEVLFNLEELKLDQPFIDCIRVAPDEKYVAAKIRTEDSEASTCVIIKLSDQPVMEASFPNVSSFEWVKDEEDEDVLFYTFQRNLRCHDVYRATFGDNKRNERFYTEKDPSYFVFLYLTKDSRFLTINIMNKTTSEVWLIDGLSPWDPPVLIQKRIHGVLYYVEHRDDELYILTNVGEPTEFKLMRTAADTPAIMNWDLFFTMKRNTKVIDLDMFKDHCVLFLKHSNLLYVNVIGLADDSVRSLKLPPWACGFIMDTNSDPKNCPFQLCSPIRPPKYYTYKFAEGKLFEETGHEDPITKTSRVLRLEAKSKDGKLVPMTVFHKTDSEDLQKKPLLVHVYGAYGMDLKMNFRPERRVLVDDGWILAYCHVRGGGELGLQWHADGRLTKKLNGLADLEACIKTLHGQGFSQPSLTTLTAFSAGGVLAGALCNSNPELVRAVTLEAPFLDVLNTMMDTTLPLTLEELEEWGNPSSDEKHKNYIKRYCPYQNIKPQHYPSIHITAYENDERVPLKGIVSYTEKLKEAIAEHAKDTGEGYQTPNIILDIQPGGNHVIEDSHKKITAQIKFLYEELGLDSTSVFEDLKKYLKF
# LYPLA1 inh: LYPLA1 (human) inhibition in PME1 counter-screen. O75608. recombinant LYPLA1, FP-Rh probe fluorescence polarization. 320,000 compounds, 0.16% hits. inhibition, % at 5.9 µM. AID 2174;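 active = inhibition above the mean of all tested compounds plus 3 SD, set per campaign, cut at about 14% in these data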;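 also: inhibitors block serine hydrolase probe labeling of LYPLA1 so polarization falls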
# Hck-Nef inh: inhibitors of human Hck kinase activated by Nef. Recombinant Hck-YEEI plus Nef, Z-Lyte FRET kinase assay. inhibition, % at 20 µM. 220,000 compounds, 0.68% hits. AID 463187;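 active = Hck-Nef kinase inhibition above about 50%, limit read from the data; inactive = inhibition below that limit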
# Hck Nef conf: Hck-Nef kinase inhibition, confirmation; Recombinant Hck-YEEI:Nef, Z-Lyte FRET kinase assay; calls only at 10 µM; 1,300 compounds, 28% hits; shares compounds with Hck-Nef inh;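 active = average inhibition of at least 50%, with Z-scores no higher than 3 in both the phospho-tyrosine peptide and fluorescence counterscreens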
# A number is an active result; n = inactive; x = no result given; + = active, no number. Most compounds without a hit are left out; they make up all but 1.7% or so of the library.
SMILES,p97 inhibitor,LYPLA2 counter,Rin1-Abl PPI inh,PREPL inh,LYPLA1 inh,Hck-Nef inh,Hck Nef conf
O=C1NN(c2ccccc2)C(=O)/C1=C\c1coc2ccc(O)cc2c1=O,n,n,n,n,n,71,+
COc1cc2[nH]c(=O)n(CCC(=O)N3CCN(c4cccc(C)c4C)CC3)c(=O)c2cc1OC,n,n,n,n,n,74,n
CC(C)C(=O)NC(=S)Nc1ccccn1,20,n,n,n,n,n,x
CCN1CCN(c2nc3c(C)cccn3c(=O)c2/C=C(\C#N)C(=O)NCCOC)CC1,x,n,n,n,n,x,x
Nc1c(C(=O)NCC2CCCO2)c2nc3ccccc3nc2n1-c1ccccc1 (stereo not given),n,n,n,n,n,55,x
CC(C)(C)OC(=O)N1CCCC(C(=O)Nc2cccc(C(=O)NC3CC3)c2)C1 (stereo not given),x,x,n,x,x,x,x
Cc1cc(C(=O)N/N=C2\CC(=O)c3ccccc32)c(C)n1-c1ccc(F)cc1,n,n,n,n,n,53,n
Cc1c(C)c2cc(Cl)c(O)c(CN(C)C)c2oc1=O,n,n,n,n,n,87,x
Cc1ccc(C2=NOC(=O)/C2=C\C=C\c2ccccc2)cc1,n,x,n,x,x,56,n
Cc1ccc(C)c(N2CCN(C(=O)Cc3ccc(-n4c(=O)[nH]c5ccsc5c4=O)cc3)CC2)c1,n,n,n,n,n,n,x
CN(Cc1ccccc1)C(=O)c1[nH]cnc1C(=O)NCC(=O)OCc1ccccc1,x,n,n,n,n,x,x
C=CCOC(=O)C1=C(C)NC(SCC(=O)NC(=O)OCC)=C(C#N)C1c1cccnc1 (stereo not given),n,n,n,n,n,50,n
COc1cc(OC)cc(-c2c(-c3cccs3)c3cc(-c4cnc(OC)nc4)ccc3n2C)c1,x,n,n,n,n,x,x
O=C(Cn1nc(C(=O)O)c2ccccc2c1=O)Nc1nc(-c2ccccc2)cs1,n,n,n,n,n,52,n
COc1ccc(/C=N/Nc2ncnc3c2[nH]c2ccc(C)cc23)c(OC)c1OC,n,n,n,n,n,69,+
N#CCC(=O)Nc1ccc(C(=O)OCC(=O)NCCCc2ccccc2)cc1,x,n,n,n,n,x,x
CCOc1ccc(S(=O)(=O)N(C)CC(=O)NC2CCCC2)cc1,x,n,n,n,n,x,x
CC12CCC(=O)N1C(C(=O)N1CCN(c3ccccc3)CC1)CS2 (stereo not given),x,n,n,n,n,x,x
C#CCOCCOCCOCCNc1nc(N2CCN(C(=O)CCCCCCCCCCNC(=O)[C@H]([C@@H](C)CC)n3cc(CCCCN=C(N)N)nn3)CC2)nc(N2CCN(C(=O)CCCCCCCCCCNC(=O)[C@H](CCCN=C(N)N)n3cc(C[C@@H](C)CC)nn3)CC2)n1,x,n,x,69,n,x,x
CCN(C(=O)COC(=O)CCCc1c[nH]c2ccccc12)c1c(N)n(Cc2ccccc2)c(=O)[nH]c1=O,x,x,n,x,x,x,x
CCn1c(SCC(=O)Nc2ccc(-c3nc4ccc(C)cc4s3)cc2)nnc1-c1ccccc1,n,n,x,n,n,62,+
Cc1ccccc1NC(=O)Cn1nc(C(=O)O)c2ccccc2c1=O,x,n,n,n,n,x,x
Cc1ccc(C)c(NC(=O)c2cc3ccccn3n2)c1,n,n,n,n,n,n,x
CCCCCCCCN1[C@@H](CC(=O)OC)c2cc(F)ccc2S1(=O)=O,x,n,n,n,n,x,x
O=C(COC(=O)C12CC3CC(CC(O)(C3)C1)C2)Nc1cccc(Br)c1,x,x,n,x,x,x,x
SMILES,p97 inhibitor,LYPLA2 counter,Rin1-Abl PPI inh,PREPL inh,LYPLA1 inh,Hck-Nef inh,Hck Nef conf
COc1ccc(/C=N/NC(=O)c2cc(C(C)(C)C)[nH]n2)cc1COc1ccc(F)cc1F,n,n,n,n,n,58,n
CC1CCCC(C)N1C(=O)COC(=O)c1cccnc1Cl (stereo not given),x,x,n,n,x,x,x
Cc1ccccc1-n1c(SCC(=O)c2cc(C)n(C)c2C)nnc1-c1cccnc1,n,n,n,n,n,n,x
Cc1cc(C)c2c(N)c3ccccc3nc2n1,n,n,n,n,n,53,n
O=C(CCc1ccc(Oc2cc([N+](=O)[O-])cc([N+](=O)[O-])c2)cc1)NC1CCCC1,n,n,n,n,n,n,x
Cc1ccc(O)c(NC(=S)NC(=O)/C=C/c2ccco2)c1,n,n,n,n,n,75,+
Cc1c(NS(=O)(=O)c2cc(C(=O)NCc3ccco3)cc(Cl)c2Cl)c(=O)n(-c2ccccc2)n1C,x,n,n,n,n,x,x
Cc1c2c(=O)n(-c3nc4ccccc4s3)nc-2cc(O)n1Cc1ccccc1,n,x,n,x,x,84,n
Cc1ccc(C(=O)OC2OC(=O)C(Cl)=C2N2CCOCC2)cc1 (stereo not given),n,n,n,43,n,n,x
COc1ccc(NC(=O)/C(C#N)=C\c2ccc(OCc3ccc(C(=O)O)cc3)c(OC)c2)cc1,n,n,n,n,n,70,n
O=C(c1ccccc1)c1ccc2nc(N3CCN(C(=O)c4ccco4)CC3)c3nncn3c2c1,x,n,n,n,n,n,x
O=C(O)c1ccccc1-c1ccc(/C=C/c2cc(C(F)(F)F)[nH]c(=O)n2)o1,n,x,n,x,x,n,x
O=C1NN(c2ccccc2)C(=O)/C1=C/c1coc2ccccc2c1=O,n,n,n,n,n,88,+
Cc1ccc(N=C2NC(=O)/C(=C\c3ccco3)S2)cc1,n,n,n,n,n,n,x
COc1ccc(Cn2c(C3CCCCC3)nc3c(c(=O)c4ccccc4n3C)c2=O)cc1,n,n,x,n,n,71,n
CCOC(=O)c1sc2nc3c(SCC(=O)O)cc(C(=O)c4ccccc4O)cn3c(=O)c2c1C,n,n,n,n,n,n,x
CC(C)(C)c1cc(CCC(=O)Nc2ccncc2)cc(C(C)(C)C)c1O,x,n,n,n,n,x,x
O=C(c1cnn(C(=O)c2cccc(S(=O)(=O)N3CCOCC3)c2)c1)c1cc(Cl)cc(Cl)c1O,n,n,x,n,n,n,x
COc1ccc(OC)c(NC(=O)CSc2nc(=O)n(CCN3CCOCC3)c3c2CCCC3)c1,x,n,n,n,n,x,x
CCOC(=O)c1cc(CC)sc1NC(=O)COc1ccc2c(C)cc(=O)oc2c1,n,n,n,n,n,55,n
O=C(c1ccccc1Br)N1CCc2c([nH]c3ccccc23)C1,x,n,n,n,n,x,x
CCOc1ccc(S(=O)(=O)N(CC)CC(=O)NC2CC2)cc1,x,n,n,n,n,x,x
N=C1S/C(=C\c2ccc(-c3ccccc3C(=O)O)o2)C(=O)N1c1ccc2c(c1)OCO2,n,x,n,x,x,85,+
NC(=S)n1[nH]c(-c2ccc([N+](=O)[O-])cc2)c(N=Nc2cccc(Cl)c2)c1=O,n,x,n,x,x,x,+
COCCNC(=O)/C(C#N)=C1\N=C(N)c2ccccc21,n,n,n,n,n,53,n
COc1ccc(Oc2c(C)oc3c(CN4CCOCC4)c(O)ccc3c2=O)cc1,n,n,n,n,n,n,x
COc1ccccc1N1CCN(S(=O)(=O)CCNC(=O)C2CCCCC2)CC1,x,n,n,n,n,x,x
COc1ccc(NC(=O)Nc2cccc3ccccc23)cc1S(N)(=O)=O,x,n,n,n,n,x,x
